Measured values as given in ChEMBL document CHEMBL1961873, “Compounds: GSK PKIS; Assays: Nanosyn kinase panel” (2012).

Legend:
[1] = biological target: Fibroblast growth factor receptor 4 (Homo sapiens) (UniProt P22455); conditions: at 1 µM;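 note: reported figure is the averaged percent inhibition of FGFR4, from the GSK PKIS kinase screening panel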
[2] = biological target: Tyrosine-protein kinase Fgr (Homo sapiens) (UniProt P09769); conditions: at 0.1 µM
[3] = biological target: Tyrosine-protein kinase Fgr (Homo sapiens) (UniProt P09769); conditions: at 1 µM
[4] = biological target: Vascular endothelial growth factor receptor 1 (Homo sapiens) (UniProt P17948); conditions: at 0.1 µM
Vascular endothelial growth factor receptor 1 (Homo sapiens), sequence (P17948 whole entry): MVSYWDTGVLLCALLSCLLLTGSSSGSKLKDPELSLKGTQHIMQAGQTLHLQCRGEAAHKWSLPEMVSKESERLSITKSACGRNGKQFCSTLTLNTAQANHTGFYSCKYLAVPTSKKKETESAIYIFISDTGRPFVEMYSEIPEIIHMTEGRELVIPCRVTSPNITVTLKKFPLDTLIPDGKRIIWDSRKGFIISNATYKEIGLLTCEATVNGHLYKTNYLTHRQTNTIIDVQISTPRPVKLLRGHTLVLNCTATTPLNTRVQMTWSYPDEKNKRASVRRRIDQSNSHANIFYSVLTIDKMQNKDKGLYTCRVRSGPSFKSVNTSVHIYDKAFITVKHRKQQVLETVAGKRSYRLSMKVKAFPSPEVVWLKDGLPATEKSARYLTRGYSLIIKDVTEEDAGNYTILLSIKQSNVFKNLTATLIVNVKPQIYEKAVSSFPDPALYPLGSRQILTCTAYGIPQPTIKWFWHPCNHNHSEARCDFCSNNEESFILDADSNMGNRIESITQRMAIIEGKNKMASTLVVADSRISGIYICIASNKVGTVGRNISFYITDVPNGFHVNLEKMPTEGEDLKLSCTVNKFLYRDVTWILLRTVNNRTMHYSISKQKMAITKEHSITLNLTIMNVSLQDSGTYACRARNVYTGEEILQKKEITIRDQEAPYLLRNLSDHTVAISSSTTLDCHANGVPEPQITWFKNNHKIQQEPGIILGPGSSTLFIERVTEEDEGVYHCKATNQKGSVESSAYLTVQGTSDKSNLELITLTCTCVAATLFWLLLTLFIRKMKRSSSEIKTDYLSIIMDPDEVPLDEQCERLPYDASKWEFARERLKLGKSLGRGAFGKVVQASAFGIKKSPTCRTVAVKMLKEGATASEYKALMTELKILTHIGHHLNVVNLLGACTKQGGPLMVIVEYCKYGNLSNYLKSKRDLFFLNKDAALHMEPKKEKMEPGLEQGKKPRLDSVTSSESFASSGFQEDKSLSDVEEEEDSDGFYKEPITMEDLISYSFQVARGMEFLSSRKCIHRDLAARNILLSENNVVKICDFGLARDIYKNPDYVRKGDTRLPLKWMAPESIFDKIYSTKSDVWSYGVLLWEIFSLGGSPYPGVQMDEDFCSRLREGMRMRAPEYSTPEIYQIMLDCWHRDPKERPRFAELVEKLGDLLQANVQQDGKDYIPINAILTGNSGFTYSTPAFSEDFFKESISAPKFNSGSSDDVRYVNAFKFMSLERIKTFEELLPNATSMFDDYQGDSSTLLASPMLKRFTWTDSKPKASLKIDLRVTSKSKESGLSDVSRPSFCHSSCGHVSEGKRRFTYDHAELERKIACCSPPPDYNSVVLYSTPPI

[5] = biological target: Vascular endothelial growth factor receptor 1 (Homo sapiens) (UniProt P17948); conditions: at 1 µM
[6] = biological target: Receptor-type tyrosine-protein kinase FLT3 (Homo sapiens) (UniProt P36888); conditions: at 0.1 µM
[7] = biological target: Receptor-type tyrosine-protein kinase FLT3 (Homo sapiens) (UniProt P36888); conditions: at 1 µM
[8] = system: T1, Receptor-type tyrosine-protein kinase FLT3 (Homo sapiens), P36888 [D835Y]; conditions: at 0.1 µM
T1 sequence (whole entry): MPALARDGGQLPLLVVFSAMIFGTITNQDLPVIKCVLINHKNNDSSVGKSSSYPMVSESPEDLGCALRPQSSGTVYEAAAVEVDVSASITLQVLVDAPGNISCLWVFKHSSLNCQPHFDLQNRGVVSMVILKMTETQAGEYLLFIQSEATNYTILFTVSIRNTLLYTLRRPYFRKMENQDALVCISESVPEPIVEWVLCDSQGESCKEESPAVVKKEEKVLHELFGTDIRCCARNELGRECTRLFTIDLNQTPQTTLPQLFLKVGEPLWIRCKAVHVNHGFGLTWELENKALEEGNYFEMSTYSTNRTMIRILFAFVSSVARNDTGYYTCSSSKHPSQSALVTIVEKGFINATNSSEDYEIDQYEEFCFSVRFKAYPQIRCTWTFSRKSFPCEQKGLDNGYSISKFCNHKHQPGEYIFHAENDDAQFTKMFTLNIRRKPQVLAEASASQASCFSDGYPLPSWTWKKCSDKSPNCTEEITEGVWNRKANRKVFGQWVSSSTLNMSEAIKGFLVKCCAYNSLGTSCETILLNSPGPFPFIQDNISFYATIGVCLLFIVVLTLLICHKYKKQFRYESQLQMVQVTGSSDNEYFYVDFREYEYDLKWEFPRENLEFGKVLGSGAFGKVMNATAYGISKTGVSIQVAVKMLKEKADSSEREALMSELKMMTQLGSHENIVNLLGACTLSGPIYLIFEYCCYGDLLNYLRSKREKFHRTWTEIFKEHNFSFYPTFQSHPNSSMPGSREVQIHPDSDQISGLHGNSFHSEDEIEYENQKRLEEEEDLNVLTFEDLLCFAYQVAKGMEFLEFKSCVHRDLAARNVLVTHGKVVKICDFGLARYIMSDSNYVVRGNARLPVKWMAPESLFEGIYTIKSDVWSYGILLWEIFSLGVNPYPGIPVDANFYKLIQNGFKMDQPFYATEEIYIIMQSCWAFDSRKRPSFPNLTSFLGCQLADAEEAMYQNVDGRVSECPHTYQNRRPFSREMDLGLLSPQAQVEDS

[9] = biological target: Non-receptor tyrosine-protein kinase TYK2 (Homo sapiens) (UniProt P29597); conditions: at 1 µM;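 note: values are mean percent inhibition of TYK2 kinase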
[10] = biological target: T2, Tyrosine-protein kinase receptor TYRO3 (Homo sapiens) (UniProt Q06418); conditions: at 0.1 µM
T2 sequence (whole entry): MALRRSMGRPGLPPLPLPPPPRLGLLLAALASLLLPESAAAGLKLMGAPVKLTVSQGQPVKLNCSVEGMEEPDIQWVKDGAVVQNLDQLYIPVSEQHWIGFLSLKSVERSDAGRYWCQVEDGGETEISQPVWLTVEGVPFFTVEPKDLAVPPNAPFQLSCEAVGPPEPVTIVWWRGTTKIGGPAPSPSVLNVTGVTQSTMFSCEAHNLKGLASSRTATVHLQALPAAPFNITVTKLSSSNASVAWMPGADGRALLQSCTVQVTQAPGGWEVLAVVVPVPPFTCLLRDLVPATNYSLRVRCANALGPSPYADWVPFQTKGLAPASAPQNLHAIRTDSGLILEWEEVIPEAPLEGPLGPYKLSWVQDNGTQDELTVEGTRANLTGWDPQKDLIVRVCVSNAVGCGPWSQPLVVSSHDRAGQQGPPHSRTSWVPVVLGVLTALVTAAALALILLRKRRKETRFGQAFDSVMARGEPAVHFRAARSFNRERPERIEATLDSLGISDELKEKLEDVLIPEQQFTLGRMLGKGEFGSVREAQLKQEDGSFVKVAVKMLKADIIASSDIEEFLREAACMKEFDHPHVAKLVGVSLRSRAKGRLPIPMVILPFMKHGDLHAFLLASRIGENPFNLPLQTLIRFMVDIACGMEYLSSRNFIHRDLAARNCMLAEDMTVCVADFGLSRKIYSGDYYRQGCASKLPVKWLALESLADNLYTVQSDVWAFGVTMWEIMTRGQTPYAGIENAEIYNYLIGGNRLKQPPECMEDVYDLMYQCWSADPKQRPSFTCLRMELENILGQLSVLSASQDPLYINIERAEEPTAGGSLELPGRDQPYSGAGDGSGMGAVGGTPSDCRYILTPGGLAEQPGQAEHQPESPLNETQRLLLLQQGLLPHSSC

[11] = biological target: T2, Tyrosine-protein kinase receptor TYRO3 (Homo sapiens); conditions: at 1 µM
[12] = biological target: Tyrosine-protein kinase Yes (Homo sapiens) (UniProt P07947); conditions: at 0.1 µM
Tyrosine-protein kinase Yes (Homo sapiens), sequence (P07947 2-543 limits assumed): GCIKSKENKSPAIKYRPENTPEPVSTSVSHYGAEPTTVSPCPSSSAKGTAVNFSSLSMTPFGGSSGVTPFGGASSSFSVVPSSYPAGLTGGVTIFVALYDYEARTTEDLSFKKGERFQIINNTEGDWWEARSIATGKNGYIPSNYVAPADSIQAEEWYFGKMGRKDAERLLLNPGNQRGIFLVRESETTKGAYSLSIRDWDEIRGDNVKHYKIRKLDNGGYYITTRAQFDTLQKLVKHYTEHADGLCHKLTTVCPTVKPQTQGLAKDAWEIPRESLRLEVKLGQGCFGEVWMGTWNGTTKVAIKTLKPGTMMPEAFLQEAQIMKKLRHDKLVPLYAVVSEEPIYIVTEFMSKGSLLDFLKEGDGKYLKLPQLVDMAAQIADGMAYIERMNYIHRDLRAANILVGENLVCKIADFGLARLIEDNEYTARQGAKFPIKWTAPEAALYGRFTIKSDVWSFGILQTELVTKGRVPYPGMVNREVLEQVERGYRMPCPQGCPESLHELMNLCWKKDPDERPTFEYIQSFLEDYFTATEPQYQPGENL

[13] = biological target: Tyrosine-protein kinase Yes (Homo sapiens) (UniProt P07947); conditions: at 1 µM
[14] = biological target: T3, Tyrosine-protein kinase ZAP-70 (Homo sapiens) (UniProt P43403); conditions: at 0.1 µM
T3 sequence (whole entry): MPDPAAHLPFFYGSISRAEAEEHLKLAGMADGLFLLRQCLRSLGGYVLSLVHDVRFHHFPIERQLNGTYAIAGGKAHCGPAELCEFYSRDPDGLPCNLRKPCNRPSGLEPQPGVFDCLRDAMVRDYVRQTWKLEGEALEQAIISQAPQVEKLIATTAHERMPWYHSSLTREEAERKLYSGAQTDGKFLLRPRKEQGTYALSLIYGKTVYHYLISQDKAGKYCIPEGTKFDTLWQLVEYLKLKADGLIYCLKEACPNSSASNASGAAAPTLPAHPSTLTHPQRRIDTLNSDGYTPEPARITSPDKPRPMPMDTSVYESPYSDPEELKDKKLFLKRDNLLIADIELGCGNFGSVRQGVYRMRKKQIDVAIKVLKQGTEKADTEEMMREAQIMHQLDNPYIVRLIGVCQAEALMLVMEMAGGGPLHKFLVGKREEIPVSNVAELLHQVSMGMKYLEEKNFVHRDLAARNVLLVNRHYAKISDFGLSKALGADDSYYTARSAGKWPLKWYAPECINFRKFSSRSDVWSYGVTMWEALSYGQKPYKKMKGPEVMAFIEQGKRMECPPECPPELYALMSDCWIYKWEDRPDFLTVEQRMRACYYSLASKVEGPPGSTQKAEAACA

[15] = biological target: T3, Tyrosine-protein kinase ZAP-70 (Homo sapiens); conditions: at 1 µM
[16] = biological target: Serine/threonine-protein kinase B-raf (Homo sapiens) (UniProt P15056); conditions: at 0.1 µM
Serine/threonine-protein kinase B-raf (Homo sapiens), sequence (P15056 whole entry): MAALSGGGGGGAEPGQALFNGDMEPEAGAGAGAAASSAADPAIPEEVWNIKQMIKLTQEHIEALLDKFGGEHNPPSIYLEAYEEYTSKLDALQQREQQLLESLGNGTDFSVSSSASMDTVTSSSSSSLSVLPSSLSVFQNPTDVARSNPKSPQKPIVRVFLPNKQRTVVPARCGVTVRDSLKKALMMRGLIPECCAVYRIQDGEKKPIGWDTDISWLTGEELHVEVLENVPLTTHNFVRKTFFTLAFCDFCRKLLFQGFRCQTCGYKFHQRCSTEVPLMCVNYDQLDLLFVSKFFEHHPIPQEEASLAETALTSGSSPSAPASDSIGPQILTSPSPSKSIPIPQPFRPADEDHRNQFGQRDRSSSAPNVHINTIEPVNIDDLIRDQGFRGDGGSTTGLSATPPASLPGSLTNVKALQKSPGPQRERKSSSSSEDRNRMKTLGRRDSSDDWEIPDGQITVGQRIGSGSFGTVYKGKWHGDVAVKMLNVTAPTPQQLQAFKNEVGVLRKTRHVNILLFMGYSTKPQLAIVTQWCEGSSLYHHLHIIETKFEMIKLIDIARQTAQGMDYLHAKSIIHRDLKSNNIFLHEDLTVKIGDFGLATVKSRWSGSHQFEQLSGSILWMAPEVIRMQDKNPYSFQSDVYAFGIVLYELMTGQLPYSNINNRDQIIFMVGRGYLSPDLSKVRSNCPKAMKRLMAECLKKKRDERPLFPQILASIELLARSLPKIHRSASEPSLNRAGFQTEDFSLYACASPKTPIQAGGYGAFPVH

[17] = biological target: Serine/threonine-protein kinase B-raf (Homo sapiens) (UniProt P15056); conditions: at 1 µM
[18] = system: Serine/threonine-protein kinase B-raf (Homo sapiens), P15056 [V600E]; conditions: at 0.1 µM
Serine/threonine-protein kinase B-raf (Homo sapiens), P15056 [V600E], sequence (P15056 whole entry V600E): as the sequence (P15056 whole entry) above, with V600E counted along it

[19] = system: Serine/threonine-protein kinase B-raf (Homo sapiens), P15056 [V600E]; conditions: at 1 µM
[20] = biological target: RAF proto-oncogene serine/threonine-protein kinase (Homo sapiens) (UniProt P04049); conditions: at 0.1 µM;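 note: values are mean CRAF kinase inhibition from profiling of the GSK Published Kinase Inhibitor Set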
RAF proto-oncogene serine/threonine-protein kinase (Homo sapiens), sequence (P04049 whole entry): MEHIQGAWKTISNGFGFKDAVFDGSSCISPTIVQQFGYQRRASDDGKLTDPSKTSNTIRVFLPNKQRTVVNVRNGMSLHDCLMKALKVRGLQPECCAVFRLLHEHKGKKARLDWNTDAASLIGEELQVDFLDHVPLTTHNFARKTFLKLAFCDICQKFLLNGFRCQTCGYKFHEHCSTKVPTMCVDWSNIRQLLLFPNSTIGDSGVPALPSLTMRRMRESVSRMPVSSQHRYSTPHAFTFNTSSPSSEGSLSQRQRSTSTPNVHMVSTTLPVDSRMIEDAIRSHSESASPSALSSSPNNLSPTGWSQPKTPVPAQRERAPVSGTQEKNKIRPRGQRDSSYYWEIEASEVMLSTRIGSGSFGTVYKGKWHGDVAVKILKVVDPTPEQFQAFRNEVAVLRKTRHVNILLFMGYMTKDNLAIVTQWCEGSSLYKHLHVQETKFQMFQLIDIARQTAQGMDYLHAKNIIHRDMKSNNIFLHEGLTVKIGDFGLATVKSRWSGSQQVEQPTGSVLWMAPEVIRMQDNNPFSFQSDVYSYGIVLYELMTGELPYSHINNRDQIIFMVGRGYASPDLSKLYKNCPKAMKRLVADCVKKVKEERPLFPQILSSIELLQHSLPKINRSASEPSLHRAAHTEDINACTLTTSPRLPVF

Fibroblast growth factor receptor 4 (Homo sapiens), sequence (P22455 22-802 limits assumed): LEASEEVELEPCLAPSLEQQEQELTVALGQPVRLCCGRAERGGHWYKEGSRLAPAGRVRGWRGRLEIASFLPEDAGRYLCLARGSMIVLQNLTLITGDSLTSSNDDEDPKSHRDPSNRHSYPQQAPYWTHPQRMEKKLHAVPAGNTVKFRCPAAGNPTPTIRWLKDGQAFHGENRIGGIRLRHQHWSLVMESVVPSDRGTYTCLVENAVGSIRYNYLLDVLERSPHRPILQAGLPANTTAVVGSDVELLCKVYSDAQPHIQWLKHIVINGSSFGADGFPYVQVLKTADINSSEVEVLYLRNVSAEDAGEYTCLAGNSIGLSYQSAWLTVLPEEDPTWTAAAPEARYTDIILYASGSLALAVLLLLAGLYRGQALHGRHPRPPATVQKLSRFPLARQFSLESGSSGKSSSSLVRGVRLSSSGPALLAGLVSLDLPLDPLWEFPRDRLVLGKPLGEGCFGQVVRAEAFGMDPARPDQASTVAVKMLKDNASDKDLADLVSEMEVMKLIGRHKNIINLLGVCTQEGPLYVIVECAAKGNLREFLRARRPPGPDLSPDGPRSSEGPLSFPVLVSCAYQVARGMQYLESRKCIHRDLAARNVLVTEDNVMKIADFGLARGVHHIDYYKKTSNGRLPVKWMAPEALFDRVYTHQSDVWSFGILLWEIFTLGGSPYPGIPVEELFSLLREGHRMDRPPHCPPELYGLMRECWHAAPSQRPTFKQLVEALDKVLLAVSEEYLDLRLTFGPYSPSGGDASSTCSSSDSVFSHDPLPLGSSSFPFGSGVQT
Tyrosine-protein kinase Fgr (Homo sapiens), sequence (P09769 2-529 limits assumed): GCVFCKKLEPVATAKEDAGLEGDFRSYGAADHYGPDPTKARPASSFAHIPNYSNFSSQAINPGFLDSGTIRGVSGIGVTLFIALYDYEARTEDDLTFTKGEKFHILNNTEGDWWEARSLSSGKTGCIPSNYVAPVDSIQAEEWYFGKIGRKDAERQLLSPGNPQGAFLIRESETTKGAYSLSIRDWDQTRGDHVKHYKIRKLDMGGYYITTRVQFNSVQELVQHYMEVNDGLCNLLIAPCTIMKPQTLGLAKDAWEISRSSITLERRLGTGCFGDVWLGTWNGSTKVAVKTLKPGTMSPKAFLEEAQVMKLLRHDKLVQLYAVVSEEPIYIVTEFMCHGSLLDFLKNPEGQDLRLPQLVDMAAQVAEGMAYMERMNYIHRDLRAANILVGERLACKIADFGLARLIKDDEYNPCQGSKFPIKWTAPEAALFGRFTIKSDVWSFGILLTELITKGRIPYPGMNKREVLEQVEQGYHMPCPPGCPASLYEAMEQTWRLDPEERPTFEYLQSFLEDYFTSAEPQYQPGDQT

SMILES | inhibition [1] [%] | inhibition [2] [%] | inhibition [3] [%] | inhibition [4] [%] | inhibition [5] [%] | inhibition [6] [%] | inhibition [7] [%] | inhibition [8] [%] | inhibition [9] [%] | inhibition [10] [%] | inhibition [11] [%] | inhibition [12] [%] | inhibition [13] [%] | inhibition [14] [%] | inhibition [15] [%] | inhibition [16] [%] | inhibition [17] [%] | inhibition [18] [%] | inhibition [19] [%] | inhibition [20] [%]
CNC(=O)c1cncc(/C=C/c2c(C)cccc2C)c1 | -4.47 | 6.6 | 29.6 | 1.75 | 1.51 | -1.59 | 1.3 | 3.49 | 0.52 | 0.85 | 2.18 | 6.81 | 33 | -2.13 | -4.22 | 0.8 | 5.69 | -0.11 | 2.82 | -5.49
NS(=O)(=O)c1ccc(N/N=C2\C(=O)Nc3ccc(-c4cnco4)cc32)cc1 | -2.44 | 3.25 | 12.9 | -0.89 | 7.48 | 5.93 | 38.3 | 22.6 | 9.13 | 2.48 | 12.4 | 2.12 | 12.1 |  | 2.47 | 3.07 | 5.71 | 1.57 | 4.4 | 0.67
CN(C)CCOc1ccc(-c2cc(-c3ccc4c(c3)CCC4=NO)c(-c3ccncc3)o2)cc1 | -1.71 | 1.5 | 7.33 | -0.18 | -0.16 | -0.73 | -1.89 | -7.59 | 0.1 | -0.87 | 2.92 | 2.18 | 9.45 | -2.95 | 0.13 | 48.5 | 85 | 56.3 | 86.2 | -4.4
Fc1ccc(-c2ncn(C3CCNCC3)c2-c2ccnc(Oc3ccc(F)c(F)c3)n2)cc1 | -4.24 | 2.76 | 3.69 | 0.45 | 4.56 | -1.09 | 4.18 | -2.41 | -5.44 | 1.82 | 1.35 | 2.3 | 0.42 | -5.04 | -3.78 | 6.07 | 6.2 | 4.48 | 4.06 | -1.78
Cc1ccc(C(=O)NC2CCC2)cc1-c1ccc(C(=O)NCC2CC2)cc1 | 1.12 | 0.84 | 4.82 | 1.31 | -0.61 | 0.07 | 1.62 | 0.48 | -2.49 | 1.07 | 1.69 | 1.57 | 0.45 | 3.05 | 3.75 | 3.33 | 2.03 | 3.91 | 3.62 | -1.45
O=C(Nc1n[nH]c2nc(-c3ccco3)ccc12)C1CC1 | 2.6 | 0.22 | 4.92 | 1.05 | 7.88 | 0.89 | 9.22 | -0.89 | -1.09 | 2.23 | 8.73 | 0.35 | 0.02 | 0.28 | 0.47 | 1.98 | 3.43 | 1.17 | 4.38 | 4.75
COc1cc(C)c(N(C)C(=O)CN(C)C)cc1Nc1nc(Nc2cccc(F)c2C(N)=O)c2cc[nH]c2n1 | -2.22 | 0.53 | 2 | -0.09 | 1.09 | 1.42 | 2.03 | 0.68 | -1.64 | 1.86 | -0.84 | 0.04 | -3.38 | -1.25 | -6.34 | 1.62 | 3.95 | 2.25 | 3.53 | -0.36
